VDR inh – inhibitors of human vitamin D receptor. P11473. VDR-SRC2-3 peptide fluorescence polarization, 2 h. Potency, µM, hits mostly inhibitors. 0.93% of 400,000 active
Target sequence (P11473 whole entry, looked up): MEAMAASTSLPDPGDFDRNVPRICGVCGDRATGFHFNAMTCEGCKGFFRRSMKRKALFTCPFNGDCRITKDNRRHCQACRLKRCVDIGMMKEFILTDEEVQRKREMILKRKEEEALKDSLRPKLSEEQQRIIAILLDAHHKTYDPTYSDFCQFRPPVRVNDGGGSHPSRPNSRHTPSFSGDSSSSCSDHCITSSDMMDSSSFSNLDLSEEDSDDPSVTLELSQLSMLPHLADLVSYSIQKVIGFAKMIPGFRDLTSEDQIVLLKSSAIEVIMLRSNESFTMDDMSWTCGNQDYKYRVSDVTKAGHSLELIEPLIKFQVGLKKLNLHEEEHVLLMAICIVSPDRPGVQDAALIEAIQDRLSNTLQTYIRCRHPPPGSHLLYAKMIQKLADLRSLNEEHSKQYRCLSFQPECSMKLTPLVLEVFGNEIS
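After 23 nl compound addition and a short centrifugation, plates sat for 2 hours at ambient temperature; polarization of fluorescence then indicated loss of VDR binding to peptide SRC2-3.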
JMJD2A Tudor – JMJD2A Tudor domain (human) inhibition | 4.4% of 390,000 active | AID 504339 | O75164 | AlphaScreen JMJD2A-Tudor / H3K4me3 peptide binding | Potency, µM (doses to about 114 µM), actives largely listed as inhibitors; note: nearly all actives have a fitted effect of over 50% in size
G9a inh – blocks human histone lysine methyltransferase G9a. 8.8% of 350,000 active. G9a H3K9 monomethylation, AlphaScreen, 2 h. Q96KQ7. Potency, µM (highest dose often 102 µM), hits mostly inhibitors; note: nearly all actives have a fitted effect of over 75% in size
Target sequence (Q96KQ7 913-1193 limits assumed): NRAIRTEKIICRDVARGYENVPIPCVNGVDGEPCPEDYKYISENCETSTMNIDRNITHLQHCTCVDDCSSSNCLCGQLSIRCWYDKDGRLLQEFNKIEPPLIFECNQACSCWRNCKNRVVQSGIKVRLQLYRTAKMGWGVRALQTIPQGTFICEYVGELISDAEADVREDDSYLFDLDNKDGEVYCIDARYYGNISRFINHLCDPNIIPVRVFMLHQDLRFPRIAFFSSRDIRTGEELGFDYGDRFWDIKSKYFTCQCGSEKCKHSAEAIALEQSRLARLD
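G9a (20 nM) preincubated 15 min RT with compounds, then 500 nM biotinylated H3K9 peptide and 20 uM SAM added; 2 h RT reaction. Monomethyl-H3K9 product detected by AlphaScreen with anti-H3K9me1 antibody, streptavidin donor and anti-rabbit IgG acceptor beads.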
BAZ2B block – blocks human BAZ2B | AlphaScreen BAZ2B-H3K14Ac peptide displacement | AID 504333 | Potency, µM (series often up to 114 µM), hits mostly inhibitors | 4.4% of 360,000 active; note: nearly all actives have a fitted effect of over 60% in size
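Multi-concentration screen (max 110 uM) measuring displacement of acetylated histone H3 peptide from BAZ2B by AlphaScreen, using 50 nM protein, 50 nM peptide and 10 ug/mL streptavidin donor plus Ni-chelate acceptor beads.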
HP1b chromo inh – blocks HP1-beta chromodomain binding to methylated histone tails. AlphaScreen HP1-beta / biotin-H3K9me3 peptide binding. Potency, µM (top dose mostly 114 µM), hits mostly inhibitors. 0.56% of 390,000 active; note: nearly all actives have a fitted effect of over 70% in size
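AlphaScreen: HP1-beta (50 nM) preformed 30 min with biotin-H3(1-18)K9me3 peptide (50 nM) in PBS pH 7.4, 0.01% Tween-20. Compound added for 30 min at RT, then streptavidin donor/nickel chelate acceptor beads (10 ug/mL) for 30 min.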
PLK1 PBD block – PLK1 (human) polo-box domain binding inhibition | P53350 | Plk1 PBD binding of FITC phosphopeptide, fluorescence polarization | Potency, µM, hits mostly inhibitors | 2.8% of 360,000 active | AID 720504; note: series mostly up to about 57 µM; nearly all actives have a fitted effect of over 65% in size
Each line names hits and unclear results; the compound was inactive in the other large screens; ! = not confirmed by another sample. Hits are enriched below; roughly 11% of the tested compounds scored in any of these assays. Calls come from the whole dose curve; as a rule, active = well fitted curve in the direction sought with a large enough effect; inconclusive = small, poorly fitted or top-dose-only effect, or another doubt; inactive = no such curve, though single readings can be large; an effect the other way counts as inactive or inconclusive.

CCCCNC(=O)c1nc(C2CCN(S(=O)(=O)c3ccc(OC(F)(F)F)cc3)CC2)oc1-c1ccccc1	none (no result: VDR inh, JMJD2A Tudor, G9a inh, BAZ2B block, HP1b chromo inh)
COc1c(C=O)c(=O)[nH]c2c(OC)cccc12	none (no result: JMJD2A Tudor, G9a inh, BAZ2B block, HP1b chromo inh, PLK1 PBD block)
O=C(CCN1C(=O)/C(=C\c2cccs2)SC1=S)Nc1ccc(C(=O)O)cc1	JMJD2A Tudor inconclusive, G9a inh inconclusive
CC[C@@H]1Cn2c(c3nc(-c4cc(Cl)cc(Cl)c4Cl)nc-3n(C)c2=O)N1	none (no result: JMJD2A Tudor, BAZ2B block, HP1b chromo inh, PLK1 PBD block)
COc1ccc(N/N=C(\C=N\O)C(=O)c2ccc(OC)cc2)cc1	JMJD2A Tudor inconclusive, G9a inh 50µM, BAZ2B block 40µM
O=C(CNCc1ccccc1)NCCCN1CCCC1=O	JMJD2A Tudor 2µM, G9a inh 22µM, HP1b chromo inh inconclusive
COc1ccc(NC(=O)c2ccccc2F)cc1Cl	BAZ2B block 56µM
CCc1ccccc1N(CC(=O)N/N=C/c1ccc(OC(=O)OC)c(OC)c1)S(C)(=O)=O	PLK1 PBD block 24µM
Cc1ccccc1NC(=O)c1c(NC(=O)Cc2ccccc2)sc2c1CCC2	none (no result: PLK1 PBD block)
CC/C(O)=C(\C#N)c1nnc2n1CCCCC2	JMJD2A Tudor 3.55µM, BAZ2B block 79.4µM
O=C(O)c1cc(-c2ccc(/C=C3\NC(=O)N(c4ccccc4)C3=O)o2)ccc1Cl	JMJD2A Tudor 56µM, G9a inh 45µM, BAZ2B block 79µM, PLK1 PBD block inconclusive
COC(=O)C1=C[C@@H](C(=O)OC)C2C3=C(C(=O)[C@@]2(C)NC(=O)c2ccccc2)[C@H](c2ccccc2)n2c(=O)n(-c4ccccc4)c(=O)n2[C@@H]3C1 (stereo partly specified)	none (no result: G9a inh, BAZ2B block, PLK1 PBD block)
O=C(Nc1ccc(Br)cc1F)c1ccncc1	none
COc1ccc(C2(C(=O)Nc3ccc(S(=O)(=O)Nc4nc(C)cc(C)n4)cc3)CCCC2)cc1OC	G9a inh 50µM
O=C(CSc1nc(-c2ccccc2)nc2c1Cc1ccccc1O2)N1CCCCC1	none (no result: PLK1 PBD block)
Cc1cc(=O)[nH]c(SCC(=O)c2ccc(C(C)C)cc2)n1	G9a inh inconclusive
CCOC(=O)N1CCC(N2CCCC(C(=O)c3cccc(OC)c3)C2)CC1 (stereo unspecified)	none
CCOC(=O)CC(=O)CSc1ncnc2c1nnn2-c1ccccc1	none (no result: G9a inh)
CCCNC(=O)c1ccc(-c2nc3ccccc3s2)s1	BAZ2B block 4.5µM
O=C(O)CP(=O)(O)O	JMJD2A Tudor inconclusive, G9a inh 13µM!, BAZ2B block inconclusive
COC(=O)CCC(=O)OC1(C)C(=O)C=C2C=C(C3CC3)N(CCCCO)C=C2C1=O (stereo unspecified)	none
COCCn1c(SCC(=O)Nc2ccc(Cl)cn2)nnc1-c1ccncc1	none
Cc1cccc(-n2[nH]c3c4c(ccc3c2=O)C(=O)c2ccccc2C4=O)c1	G9a inh 14.1µM, BAZ2B block inconclusive
O=C(COC(=O)c1ccc(Cl)cc1Cl)Nc1cccc(S(=O)(=O)NC2=NCCC2)c1	none
COc1cc(C(=O)n2nc(-c3ccco3)nc2NCc2ccc(Cl)cc2)cc(OC)c1OC	none (no result: PLK1 PBD block)
Cc1ccc(NC(=S)N(N)CCO)cc1	JMJD2A Tudor inconclusive, G9a inh 45µM, BAZ2B block 79µM, PLK1 PBD block inconclusive
C=CCN1C(=O)c2ccc(C(=O)N(C)CC(=O)Nc3ccccc3Br)cc2C1=O	none
COc1cccc(C(N)c2nc(-c3csc4ccccc34)cs2)c1 (stereo unspecified)	none (no result: VDR inh, JMJD2A Tudor, G9a inh, BAZ2B block, HP1b chromo inh)
Cn1cccc1Cc1nnc(SCC(=O)Nc2nccs2)n1C	G9a inh inconclusive
CC1CC(C)CN(C2CCCCC2NS(=O)(=O)c2ccc(Cl)cc2)C1 (stereo unspecified)	none
COc1ccc(C(=O)NCCS(=O)(=O)NC2CCCC2)cc1	none
Cc1ccc2c(c1)CC(C)N2S(=O)(=O)c1nnc(NC(=O)c2ccccc2F)s1 (stereo unspecified)	BAZ2B block inconclusive (no result: PLK1 PBD block)
CC(C)(C)c1n[nH]c(=S)n(/N=C/c2cccs2)c1=O	none
N#Cc1c(NC(=O)CSc2nnc(-c3ccncc3)n2CC2CCCO2)sc2c1CCCC2 (stereo unspecified)	G9a inh inconclusive
NN/C(=C\[N+](=O)[O-])Nc1ccccc1	G9a inh 20µM, BAZ2B block 56µM
N#Cc1c(NC(=O)/C=C/c2ccco2)sc2c1CCCC2	G9a inh inconclusive, BAZ2B block inconclusive
CN(C(=O)c1ccncc1)c1nnc(-c2cccnc2)s1	none
Cc1ccc(C(=O)Nc2ccc3cn[nH]c3c2)cc1S(=O)(=O)N1CCOCC1	none (no result: G9a inh)
COc1ccc(O)c(/C=N/c2sc(C)c(C)c2C#N)c1	JMJD2A Tudor 79µM, G9a inh inconclusive, HP1b chromo inh inconclusive, PLK1 PBD block 30µM
Cc1cc(NCc2ccncc2)ccc1Br	JMJD2A Tudor 18µM, BAZ2B block 50µM, HP1b chromo inh inconclusive (no result: G9a inh)
COC(=O)c1sc(-c2ccc(C(C)(C)C)cc2)cc1NC(=O)CCC(=O)O	G9a inh 71µM, PLK1 PBD block inconclusive
COc1cc(/C=N/N2CCN(C3c4ccccc4-c4ccccc43)CC2)ccc1O	JMJD2A Tudor 56µM, G9a inh inconclusive, BAZ2B block 35µM
COc1ccc(Br)cc1S(=O)(=O)N1CCN(S(=O)(=O)c2ccc3c(c2)OCCO3)CC1	none (no result: VDR inh, G9a inh, BAZ2B block, HP1b chromo inh, PLK1 PBD block)
CCCCC[C@H](C)N1C[C@H](COCc2ccccc2)Oc2cc(N3CCC[C@H]3CO)ccc2S1(=O)=O	none (no result: VDR inh, JMJD2A Tudor, G9a inh, BAZ2B block, HP1b chromo inh)
COc1cc(NS(=O)(=O)c2ccc([N+](=O)[O-])cc2)c2ncccc2c1	JMJD2A Tudor 56µM (no result: VDR inh, G9a inh, BAZ2B block, HP1b chromo inh, PLK1 PBD block)
CN(C)CCC[C@@]1(c2ccc(F)cc2)OCc2cc(C#N)ccc21	JMJD2A Tudor 35µM, HP1b chromo inh inconclusive (no result: BAZ2B block)
CC(=S)c1c(C)cc2cc(C)ccn12	JMJD2A Tudor 25µM, G9a inh inconclusive, BAZ2B block 10µM, HP1b chromo inh 22µM, PLK1 PBD block inconclusive
COc1ccc([N+](=O)[O-])cc1NC(=O)CCN1CCN(C)CC1	none
NC(=O)N/N=C/c1c(F)cccc1F	none
Cc1ccccc1OCc1n[nH]c(=S)n1-c1ccccc1	G9a inh 10µM
COc1cc(C2c3c(oc4cc(C)c(C)cc4c3=O)C(=O)N2CCCN2CCOCC2)ccc1O (stereo unspecified)	VDR inh inconclusive, G9a inh 28.2µM (no result: PLK1 PBD block)
Cn1c(SCC(=O)NN2C(=O)NC(C)(c3ccccc3)C2=O)nnc1-c1ccncc1 (stereo unspecified)	none (no result: G9a inh, BAZ2B block)
